# Laboratory results published in PubChem BioAssay AID686979 (National Center for Advancing Translational Sciences (NCATS), 2013).
# Several values for one entry are separate records, joined by “and”; a condition that tells them apart may be missing. Equal entries are not always repeated. Screen size: about 420,000 compounds; about 50,000 (12%) were called active. Roughly 26% stayed inconclusive and do not appear here. What follows is part of a selection rich in actives, with near analogues and random picks from the rest. A number with no mark means an inactive call. The call rests on the fitted dose curve; in most records, active means well fitted inhibition curve with a large enough effect; inconclusive means small, poorly fitted or top-dose-only effect; inactive means flat fitted curve, though single readings scatter.
# Assay: qHTS for Inhibitors of human tyrosyl-DNA phosphodiesterase 1 (TDP1): qHTS in cells in presence of CPT; further: nearly all actives have a fitted effect of over 55% in size
# Conditions: chicken DT40 Tdp1-/-;hTDP1 cells + 20 nM CPT, ATP luminescence, 48 h; series mostly up to 46.2 µM; activity change, negative = growth inhibition: at the top concentration
# Text: Human tyrosyl-DNA phosphodiesterase 1 (TDP1) is a novel repair gene, and we propose to use it as a new target for anticancer drug development. TDP1 is not an essential protein, but under treatment with topoisomerase I poison (camptothecin: CPT), TDP1 works as a critical factor for cell survival. To directly identify novel TDP1 inhibitors active in a cellular environment, we have knocked-out the Tdp1 gene in chicken DT40 cells (Tdp1-/-) and generated a complemented counterpart cells that contains a stable transfection of the human TDP1 gene (Tdp1-/-;hTDP1 cells). For the primary screen, Tdp1-/-;hTDP1 cells will be exposed to small molecules in the presence or absence of CPT, and their growth kinetics will be evaluated after 48 hours by measuring ATP activity. […] The hit compounds will then be evaluated in the presence or absence of CPT using Tdp1-/- cells. […] In tertiary assays, biochemical gel-based assays will be used to assess whether the hit compounds specifically target TDP1. To this end, we have screened this cell line against the MLSMR in two primary screens. In one screen we add CPT and in the other we screen in the absence of CPT; this AID represents the screen where CPT was present. NIH Chemical Genomics Center [NCGC] NIH Molecular Libraries Probe Centers Network [MLPCN] MLPCN Grant: MH095538 Assay Submitter (PI): Yves Pommier, NCI
# DT40-hTDP1 cells with 20 nM Camptothecin (add 20 microL of 1 mM CPT stock in 1 L of cell culture medium) were dispensed at 400 cells/5microL/well in tissue culture treated 1536-well white wall/solid bottom assay plates (Greiner Bio-One North America, NC, U.S.A.) using a Multidrop Combi 8 channel dispenser (Thermo Fisher, Waltham, MA, USA). 23 nL compounds and controls were transferred using the pin tool (Kalypsys, San Diego, CA, USA) to the assay plates. The assay plates were then incubated at 37 masculineC for a minimum 48 hr. Three microL of Cell Titer Glo solution was added to the plates and incubated at RT in dark for 30 min. Luminescence was read using ViewLux (Perkin Elmer) with 1 sec exposure slow speed, high gain and 2x binning.
# On the % scale 0 is the no-effect control and ±100 the full control effect; potency means the concentration at half of the fitted maximal effect.
Structure (SMILES),"activity change, negative = growth inhibition [%]",Potency
COc1ccc(OC)c(C(O)c2nc3ccccc3n2C)c1 (stereo not given),5,
O=C(NCc1ccco1)C1CCCN(S(=O)(=O)c2cccc3nonc23)C1 (stereo not given),-10.4,
Nc1ncnc2c1ncn2[C@@H]1O[C@H](CNS(=O)(=O)c2ccc(-c3ccno3)s2)[C@@H](O)[C@H]1O,-29.6,
CN(CCc1ccccc1)C(=O)c1cccc(NC(=O)Cc2cccc(NC(=O)C3CCCN(C(=O)C4CCC4)C3)c2)c1 (stereo not given),,18.4 µM (active)
O=C1CC[C@H](O)CCN1[C@H](CSc1ccc(Br)cc1)Cc1ccccc1,,11.2 µM (active) and 14.6 µM (active)
O=C(O)c1ccccc1-c1ccccc1C(=O)Nc1ccccc1Br,-10.4,
COc1cccc2c1C(=O)c1c(O)c3c(c(O)c1C2=O)CC(O)(C(C)=NNC(=O)c1ccc(Cl)c(Cl)c1)CC3OC1CC(N)C(O)C(C)O1 (stereo not given),,0.164 µM (active)
CCCCn1c(SCC(=O)N2CCOCC2)nc2c1c(=O)n(C)c(=O)n2C,2.67,
O=C(NCc1ccco1)c1ccc([N+](=O)[O-])cc1Cl,3.37,
Cc1ccc2cc(C)c(N3CCN(c4ccc(F)cc4)CC3)nc2c1,-3.93,
N#Cc1c(-c2ccc(F)cc2)cc(C2CC2)nc1SCC(=O)c1cccs1,-0.343,
O=S(=O)(NCCS(=O)(=O)N1CCN(c2ccccc2)CC1)c1ccc(Cl)cc1,-9.4,
COc1ccc(N=C2C=CC(=O)O2)cc1,,5.17 µM (active)
S=C(Nc1ccc(Br)cc1Cl)N1CCC2(CC1)OCCO2,-0.753,
CCOC(=O)c1cccc(NS(=O)(=O)c2cn(C)c(C)n2)c1,-13.1,
Cc1noc(C)c1CCC(=O)N1CCCC(CO)(Cc2ccccc2)C1 (stereo not given),-17.9,
CC(C(=O)Nc1ccc(F)c(F)c1F)N1CCCCCC1 (stereo not given),-23.8,
O=C(O)c1ccc(NC(=O)c2cn(-c3ccccc3)nc2-c2ccc(Cl)cc2)cc1,,20.6 µM (active)
COc1ccc(C(CNC(=O)CSc2ccccc2)N2CCOCC2)cc1 (stereo not given),-14.8,
COc1cc2nc(CN(C)Cc3ccc(F)cc3)[nH]c(=O)c2cc1OC,-27.7,
CCCN(CC(=O)Nc1ccccc1C)C(=O)c1cc(=O)[nH]c2ccccc12,15.5,
O=C(Nc1ccc2c(c1)OCO2)c1cc(-c2cccc(Cl)c2)on1,-12.5,
N=c1n(Cc2ccc(Cl)cc2)c2ccccc2n1CC(O)c1ccco1 (stereo not given),,7.31 µM (active)

Structure (SMILES),"activity change, negative = growth inhibition [%]",Potency
CC[C@]12c3[nH]c4ccc(OC)cc4c3CCN1C(=O)C(CC(=O)NCCN1CCOCC1)C[C@@H]2C(=O)N1CCN(C(=O)C2CC2)CC1 (stereo not given in full),-0.596,
CCN(CC)CCCN1C(=O)C(=O)/C(=C(/O)c2c(C)nc3ccccn23)C1c1ccc(C)o1 (stereo not given),-12.8,
CCOc1ccccc1C(=O)NCCCn1ccnc1,4.33,
CCC(=O)OCc1c(C(F)(F)F)nn(C)c1Oc1cccc(C(F)(F)F)c1,-24.2,
COc1ccc(/C(C)=N/NC(=O)c2ccc3nc[nH]c3c2)cc1,-3.72,
O=C(NCCC1CCCCN1S(=O)(=O)c1ccc(F)cc1)C(=O)NC1CC1 (stereo not given),0.311,
COc1ccc(C=Nc2cccc3ncccc23)cc1,-27.3,
COc1cccc(Cn2c(SCc3ccc(C(=O)N4CCC(C)CC4)cc3)nc3ccncc32)c1,,11.6 µM (active)
O=C(CN1CCCC1)N1CCN(c2ccccc2)CC1,-10.3,
COC(=O)Cc1csc(/N=C/c2c(O)n(-c3cccc(C(F)(F)F)c3)c(=O)c3ccccc23)n1,,6.51 µM (active)
Cn1nc(C(=O)OCC(=O)N(Cc2ccccc2)C(C)(C)C)c2ccccc2c1=O,-21.9,
CCNS(=O)(=O)c1cc(-c2nnc(Nc3cccc(C(F)(F)F)c3)c3ccccc23)ccc1C,,5.8 µM (active)
CCCCCC(=O)Nc1ccc(-c2cn3cccnc3n2)cc1,-3.88,
C=CCC(C(=O)c1ccccc1)[N+](C)(C)CC=C (stereo not given),1.64,
O=C(Cc1ccc(F)cc1)N1CCN=C1SCc1cccc([N+](=O)[O-])c1,2.67,
CN(C(=O)COC(=O)c1cc(-c2ccco2)nc2ccccc12)C1CCS(=O)(=O)C1 (stereo not given),-5.97,
COc1ccc(S(=O)(=O)N2CCN(CC(=O)N3CCNC3=O)CC2)cc1OC,-1.11,
C[C@H]1CN([C@@H](C)CO)C(=O)c2cc(Br)cnc2O[C@H]1CN(C)S(=O)(=O)c1cccs1,-17.2,
CC(=O)c1ccc(S(=O)(=O)NCc2nnnn2-c2ccccc2)cc1,-17.2,
Cc1cccc(N=Nc2c(O)[nH]c3ccc(F)cc23)c1,-19.6,
c1ccc(-c2ccccc2OCCN2CCCCC2)cc1,-24.5,
CN(CC(=O)Nc1ccccc1Cl)C(=O)c1ccccc1SCC(=O)N1CCCC1,1.16,
